# Measured values as given in PubChem BioAssay (NCATS).
# Results filed as inconclusive are left out. Unmarked numbers belong to inactive results. The source made the active and inactive calls. Calls come from the whole dose curve; as a rule, active = well fitted cell-killing curve with a large enough effect; inconclusive = small, poorly fitted or top-dose-only effect, or effect the other way; inactive = no such curve, though single readings can be large or run the other way.
# Assay: Quantitative High-Throughput drug screen in 47 multiple myeloma cell lines against the NCATS MIPE library collection: Karpas417_ECACC cell viability assay (AID 1918961)
# Settings: Karpas417 myeloma viability, CellTiter-Glo ATP luminescence, 48 h; viability (% of DMSO): at 45.8 µM (top of the series)
# Source text: PI: Beverly A. Mock Ph.D.
# Laboratory of Cancer Biology and Genetics,
# Center for Cancer Research, National Cancer Institute,
# National Institute of Health, Bethesda, Maryland
# Drug resistance and disease progression are common in multiple myeloma (MM) patients, underscoring the need for new therapeutic combinations. […] We hypothesized that effective combinations would reduce MYC expression and enhance p16 activity. […] These preclinical data identify potentially useful drug combinations for evaluation in drug-resistant MM and reveal potential mechanisms of combined drug sensitivity.
# Described herein is the primary MIPE qHTS used to cherrypick compounds. Validated compounds were then further tested for potential synergistic activiy.
# [1] Peat TJ, Gaikwad SM, Dubois W, Gyabaah-Kessie N, Zhang S, Gorjifard S, Phyo Z, Andres M, Hughitt VK, Simpson RM, Miller MA, Girvin AT, Taylor A, Williams D, D'Antonio N, Zhang Y, Rajagopalan A, Flietner E, Wilson K, Zhang X, Shinn P, Klumpp-Thomas C, McKnight C, Itkin Z, Chen L, Kazandijian D, Zhang J, Michalowski AM, Simmons JK, Keats J, Thomas CJ, Mock BA. Drug combinations identified by high-throughput screening promote cell cycle transition and upregulate Smad pathways in myeloma. Cancer Lett. 2023 Aug 1;568:216284. doi: 10.1016/j.canlet.2023.216284. Epub 2023 Jun 24. PMID: 37356470; PMCID: PMC10408729.
# SEQUENCE No. (e.g., 1, 2, 3, etc.); […] (e.g., Cells, Incubation, Reagent, etc.); VALUE and DESCRIPTION.
# 1; Cells; 5 uL; white, solid bottom 1536-well Greiner assay plate.
# 2; Compounds; 23 nL; Kalypsis pin tool (Wako USA) equipped with a 1536-well pin head to transfer to the assay plates.
# 3; Incubation; 48 hours; 37C incubation.
# 4; Reagent;5uL; CellTiter Glo (Promega).
# 5; Detector; 425V; Luminescence; Viewlux PerkinElmer.
# NOTES (numbers refer to Sequence numbers above)
# 1. The cell-based screening methods employed in this study were like those previously published. Briefly, the corresponding myeloma cell lines were screened in 1,536-well plates with 500 cells, 5-uL per well for inhibition of cell viability (assessed by measuring ATP levels with CellTiterGlo).
# 2. NCATS MIPE 4.0 library of approved and investigational drugs were added using the Kalypsis pin tool. Wells treated with DMSO only for 100% viability and media only wells for 0% viability were used as controls.
# 3. The assay plates were covered and incubated for 48 hours in a 37C, 5% CO2 incubator with controlled humidity.
# 4. After 48 hours, CellTilter-GloTM luminescent substrate mix (Promega) reagent was added to the assay plate and plates we incubated for 5 min at room temperature.
# 5. Signal was measured as median relative luminescence units on a ViewLux (PerkinElmer) multiplate reader.
# [1] Heske CM, Davis MI, Baumgart JT, Wilson K, Gormally MV, Chen L, Zhang X, Ceribelli M, Duveau DY, Guha R, Ferrer M, Arnaldez FI, Ji J, Tran HL, Zhang Y, Mendoza A, Helman LJ, Thomas CJ. Matrix Screen Identifies Synergistic Combination of PARP Inhibitors and Nicotinamide Phosphoribosyltransferase (NAMPT) Inhibitors in Ewing Sarcoma. Clin Cancer Res. 2017 Dec 1;23(23):7301-7311. doi: 10.1158/1078-0432.CCR-17-1121. Epub 2017 Sep 12. PMID: 28899971; PMCID: PMC6636827.
# Potency is the fitted concentration of half-maximal effect.
SMILES,viability (% of DMSO),Potency
CCN1CCCC1CNC(=O)c1cc(S(N)(=O)=O)ccc1OC (stereo not given),66.1%,
O=C(O)c1cccnc1,104%,
CCc1cc(C(N)=S)ccn1,85.5%,
CCN(CC)CCn1c(=O)c(Cc2ccc(OC)cc2)nc2ccccc21,104%,
NCCCC(O)(P(=O)(O)O)P(=O)(O)O,115%,
COC(c1ccccc1)(c1ccccc1)[C@H](Oc1nc(C)cc(C)n1)C(=O)O,172%,
COc1ccc2cc3[n+](cc2c1OC)CCc1cc2c(cc1-3)OCO2,,9.35 µM (active)
COc1ncnc(NS(=O)(=O)c2ccc(N)cc2)c1OC,97.4%,
COc1c(N2CCNC(C)C2)c(F)cc2c(=O)c(C(=O)O)cn(C3CC3)c12 (stereo not given),115%,
Nc1ccc(S(=O)(=O)Nc2ccccn2)cc1,90.2%,
CCOC(=O)c1ccc(C#Cc2ccc3c(c2)C(C)(C)CCS3)nc1,132% (active),
Nc1nc(N)nc(-c2cc(Cl)ccc2Cl)n1,63.6%,
CC(C)(Sc1cc(C(C)(C)C)c(O)c(C(C)(C)C)c1)Sc1cc(C(C)(C)C)c(O)c(C(C)(C)C)c1,57.2%,
O=C(O)c1cc(=O)[nH]c(=O)[nH]1,133%,
CCC(=O)O[C@]1(C(=O)SCF)[C@H](C)C[C@H]2[C@@H]3C[C@H](F)C4=CC(=O)C=C[C@]4(C)[C@@]3(F)[C@@H](O)C[C@@]21C,58.2%,
COc1cc2c(Nc3ccc(Br)cc3F)ncnc2cc1OCC1CCN(C)CC1,198%,
Cc1ccc(S(=O)(=O)N[C@@H](Cc2ccccc2)C(=O)CCl)cc1,,11.8 µM (active)
COc1nc(N)nc2c1ncn2[C@@H]1O[C@H](CO)[C@@H](O)[C@@H]1O,176%,
CNS(=O)(=O)CCc1ccc2[nH]cc(C3CCN(C)CC3)c2c1,,16.6 µM (active)
C[C@@H]1C[C@H]2[C@@H]3CCC4=CC(=O)C=C[C@]4(C)[C@@]3(Cl)[C@@H](O)C[C@]2(C)[C@@]1(OC(=O)c1ccco1)C(=O)CCl,,8.33 µM (active)

SMILES,viability (% of DMSO),Potency
Nc1nc(F)nc2c1ncn2[C@@H]1O[C@H](CO)[C@@H](O)[C@@H]1O,,0.0469 µM (active)
CC(C)NCC(O)c1ccc(NS(C)(=O)=O)cc1 (stereo not given),179%,
C[C@@H](CN1CC(=O)NC(=O)C1)N1CC(=O)NC(=O)C1,,0.0526 µM (active)
NC(=O)c1cccnc1,114%,
CCC(C)(C)c1ccc(CC(C)CN2C[C@@H](C)O[C@@H](C)C2)cc1 (stereo not given in full),159%,
CC(=O)Oc1ccccc1C(=O)Nc1ncc([N+](=O)[O-])s1,,13.6 µM (active)
CCn1cc(C(=O)O)c(=O)c2cc(F)c(N3CCN(C)CC3)cc21,126%,
Cc1noc(NS(=O)(=O)c2ccc(N)cc2)c1C,108%,
C#CCN[C@@H]1CCc2ccccc21,181%,
CCn1cc(C(=O)O)c(=O)c2cc(F)c(N3CCNCC3)cc21,157%,
O=C(O)c1ccc(-n2nc(-c3ccccc3O)nc2-c2ccccc2O)cc1,27.9%,
C1CCC(C(CC2CCCCN2)C2CCCCC2)CC1 (stereo not given),,18.7 µM (active)
COc1cnc(NS(=O)(=O)c2ccc(N)cc2)nc1,,11.8 µM (active)
NC(=O)c1ccc2[nH]ccc2c1,232%,
CCOC(=O)[C@H](CCc1ccccc1)N[C@H]1CS[C@H](c2cccs2)CN(CC(=O)O)C1=O,,0.264 µM (active)
Cc1onc(-c2ccccc2Cl)c1C(=O)N[C@@H]1C(=O)N2[C@@H]1SC(C)(C)[C@@H]2C(=O)O,107%,
CNS(=O)(=O)Cc1ccc2[nH]cc(CCN(C)C)c2c1,103% (active),
CN(C)CCc1c[nH]c2ccc(C[C@H]3COC(=O)N3)cc12,,3.72 µM (active)
COc1cc2nc(N3CCCN(C)CC3)nc(NC3CCN(Cc4ccccc4)CC3)c2cc1OC,,2.35 µM (active)
COc1cc([C@@H]2c3cc4c(cc3[C@H](O)[C@H]3COC(=O)[C@H]23)OCO4)cc(OC)c1OC,25.1%,
